High-throughput results deposited in PubChem by National Center for Advancing Translational Sciences (NCATS).
uPA surface inh: inhibitors of cell surface uPA generation | cell surface uPA generation assay, qHTS | Potency, µM (doses to about 38.3 µM), most hits filed as inhibitors | actives 0.31% (n = 330,000) | AID 540303; active = well fitted inhibition curve with a large enough effect; inconclusive = small, poorly fitted or top-dose-only effect; inactive = no such curve, though single readings can be large or run the other way; tested in mouse RAW 264.7 cells; note: nearly all actives have a fitted effect of over 55% in size
Integrin act MD: activates integrin-mediated alleviation for muscular dystrophy; alpha7betagal myoblasts, beta-gal FDG fluorescence, 48 h; AID 624291; actives 0.064% (n = 350,000); Potency, µM (highest dose often 38.3 µM), hits mostly activators; active = well fitted activation curve with a large enough effect; inconclusive = small, poorly fitted or top-dose-only effect; inactive = no such curve, though single readings can be large or run the other way; note: nearly all actives have a fitted effect of over 60% in size
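Alpha7betagal+/- myoblasts (passage 13) were plated 16-24 hr, then exposed to compounds (1:260 dilution of DMSO stock) for 48 hours at 37C. After MPER lysis, β-galactosidase reporter activity was read as FDG fluorescence (ex 480/em 540) after 30 minutes.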
Rango complex inh: Rango-importin beta binding inhibition. Q14974. Rango CFP/YFP FRET sensor + importin beta, 45 min. Potency, µM (top dose mostly 92.2 µM). actives 0.031% (n = 340,000). AID 540263; note: nearly all actives have a fitted effect of over 15% in size
Target sequence (Q14974 whole entry, looked up): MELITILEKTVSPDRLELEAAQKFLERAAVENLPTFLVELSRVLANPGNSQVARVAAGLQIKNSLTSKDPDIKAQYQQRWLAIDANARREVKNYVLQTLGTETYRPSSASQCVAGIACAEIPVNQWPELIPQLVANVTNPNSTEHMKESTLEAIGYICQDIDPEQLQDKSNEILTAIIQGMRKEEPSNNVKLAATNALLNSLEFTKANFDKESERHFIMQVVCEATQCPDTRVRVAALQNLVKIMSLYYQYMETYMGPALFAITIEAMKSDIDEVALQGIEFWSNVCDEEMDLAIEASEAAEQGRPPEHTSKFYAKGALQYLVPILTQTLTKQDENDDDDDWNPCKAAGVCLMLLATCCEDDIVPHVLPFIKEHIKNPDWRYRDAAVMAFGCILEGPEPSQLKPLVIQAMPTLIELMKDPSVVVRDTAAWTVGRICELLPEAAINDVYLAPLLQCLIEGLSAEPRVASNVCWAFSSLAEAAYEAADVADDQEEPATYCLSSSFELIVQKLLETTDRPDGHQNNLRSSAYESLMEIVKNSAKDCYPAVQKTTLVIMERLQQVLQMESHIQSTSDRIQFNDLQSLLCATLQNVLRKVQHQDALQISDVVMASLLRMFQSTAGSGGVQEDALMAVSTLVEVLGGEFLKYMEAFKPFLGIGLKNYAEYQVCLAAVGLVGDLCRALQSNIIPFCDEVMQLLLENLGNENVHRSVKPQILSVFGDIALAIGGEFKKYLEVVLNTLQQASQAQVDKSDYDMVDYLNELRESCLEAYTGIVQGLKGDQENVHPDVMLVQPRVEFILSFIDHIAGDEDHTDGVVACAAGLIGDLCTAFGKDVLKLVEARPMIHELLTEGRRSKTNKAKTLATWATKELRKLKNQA
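FRET biosensor (snurportin 1 IBB flanked by EYFP and cerulean), 50 nM, with compound 5 min, then 0.125 microM importin beta in PBS, 1 mM DTT, 0.02% Tween-20, 0.1% BSA. CFP/YFP ratio read after 45 min at room temperature; pre-read flags interference.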
Rango release inh: inhibition of RanGTP-driven Rango-importin beta dissociation. actives 0.071% (n = 340,000). Potency, µM (highest dose often 46.1 µM). Biochemical FRET Rango-importin beta, RanGTP-induced dissociation; note: nearly all actives have a fitted effect of over 45% in size
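Rango (0.1 uM)–importin beta (0.25 uM) complex; RanGTP-RCC1 trigger; 45 min RT; CFP/YFP FRET read.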
Giardia killer: Giardia lamblia killing; actives 0.15% (n = 340,000); activity change, % at 7.66 µM, hits read low; Giardia lamblia trophozoite viability; in the data active = activity change below about -80%; inconclusive = between about -30% and that limit;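 note: parasites exposed to compound for two days anaerobically before the ATP read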
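Luminescent ATP signal served as the viability read-out, measured 15-30 min after adding ATP detection reagent to trophozoites that had been incubated with compounds for 48 hrs at 37 deg C anaerobically at 100 cells/well.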
Of the large screens only hits and unclear results are named; the others gave an inactive call. Hits are enriched below; roughly 0.59% of the tested compounds scored in any of these assays. Unless noted, calls come from the whole dose curve.

CCOc1ccc(CN(C)C(=O)CN2C(=O)NC(c3ccccc3)(c3ccccc3)C2=O)cc1	none
O=C(O)c1cc(/C=C/c2ccc(N3CCOCC3)cc2)nc2ccccc12	Rango complex inh inconclusive, Rango release inh inconclusive, Giardia killer inconclusive
COC(=O)C1=C[C@@H](C(=O)OC)C2C3=C(C(=O)[C@@]2(C)NC(=O)c2ccccc2)[C@H](C)n2c(=O)n(C)c(=O)n2[C@@H]3C1 (some centres not stated)	none (no result: uPA surface inh, Integrin act MD, Rango complex inh, Rango release inh)
CC(NC(=O)Nc1ccc([N+](=O)[O-])cc1)C(c1ccccc1)N1CCOCC1 (configuration not stated)	none
O=C(Nc1ncc([N+](=O)[O-])s1)C1CC(=O)N(c2ccc(F)cc2)C1 (configuration not stated)	Giardia killer -86
N#CN=c1snc(-c2ccccc2)n1-c1ccc(Cl)cc1	none (no result: uPA surface inh, Integrin act MD, Rango complex inh, Rango release inh)
CCc1ccc(-c2cc(C)no2)cc1S(=O)(=O)NCCc1ccc(OC)c(OC)c1	none
Cc1c(C(=O)N/N=C/c2ccc(N(C)C)cc2)[nH]c2ccc(Cl)cc12	Rango complex inh inconclusive, Rango release inh inconclusive
CC1C(=O)N(Cc2cn(CC3CCCCC3)nn2)CCS(=O)(=O)N1Cc1ccc(-c2ccc(Cl)cc2)cc1 (configuration not stated)	none (no result: uPA surface inh, Rango complex inh, Rango release inh, Giardia killer)
CC(Oc1cccnc1[N+](=O)[O-])C(=O)Nc1cccc(Cl)c1 (configuration not stated)	Giardia killer -87
Cc1cccc(NC(=O)CN2C(=O)S/C(=C\c3cc(C)n(C)c3C)C2=O)c1	Rango complex inh inconclusive, Rango release inh 23µM
CC(C)(C)c1ccc2c(c1)OC(C(=O)N/N=C/c1ccc([N+](=O)[O-])o1)CO2 (configuration not stated)	Giardia killer -98
COc1cc(/C=N/NC(=S)NC2CC3CC2C2C=CCC32)ccc1O (configuration not stated)	none
COc1ccc(C2CC(c3ccccc3)Oc3ccc(OC)cc32)cc1 (configuration not stated)	none (no result: uPA surface inh, Integrin act MD, Rango complex inh, Rango release inh)
O=C1NC(=S)N/C1=C\c1ccc(N2CCOCC2)cc1	Rango complex inh inconclusive, Rango release inh 8.2µM
CC1CC=CC2C1C(=O)N(Cc1ccccc1)C2c1ccc(C(F)(F)F)cc1 (configuration not stated)	none (no result: uPA surface inh, Integrin act MD, Rango complex inh, Rango release inh)
Cc1cc2[nH]c3ccccc3c2c(C)n1	none
Cc1nc2c3cc(F)ccc3n(Cc3ccc(F)cc3)c2s1	uPA surface inh 3.5µM
COc1ccc(COC[C@H](C)[C@H](O[Si](C)(C)C)[C@@H](C)[C@H]2OC(=O)[C@H]2C)cc1	none (no result: uPA surface inh, Integrin act MD, Rango complex inh, Rango release inh)
COc1ccc(/C=N/NC(=O)CCSc2nc3ccccc3s2)cc1	uPA surface inh 3.98µM
CCN(CC)CCCCNc1ncc2cc(-c3cc(OC)cc(OC)c3)c(NC(=O)NC(C)(C)C)nc2n1	uPA surface inh 7.1µM (no result: Integrin act MD)
O=[N+]([O-])c1ccc(CN2CCN(c3ccccc3)CC2)o1	Giardia killer -92
CN(C)CCCN=c1cc(-c2ccccc2)oc2ccc(Cl)cc12	Giardia killer -86
CCN(CC)c1ccc2cc(-c3nc4ccccc4[nH]3)c(=O)oc2c1	Rango complex inh inconclusive, Rango release inh inconclusive, Giardia killer -108
Cc1ccc(CNS(=O)(=O)c2ccc(-c3cnc(C4CC4)o3)cc2)cc1	Rango release inh inconclusive
Cc1cc(-c2ccc(S(=O)(=O)N(C)c3ccc(C)c(C)c3)s2)on1	uPA surface inh inconclusive
Cc1c(C(=O)N/N=C/c2ccccc2)[nH]c2ccc(Cl)cc12	uPA surface inh 2.8µM
C/C(=N/NC(=O)c1cccs1)c1c(C)[nH]n(-c2nc3ccccc3s2)c1=O	uPA surface inh 1.6µM, Rango complex inh inconclusive, Rango release inh inconclusive, Giardia killer inconclusive
